From ChEMBL document CHEMBL3433997, “St. Jude Leishmania screening dataset” (2016)

Key:
Type in all cases: functional
[1] = biological target: Solute carrier family 2, facilitated glucose transporter member 1 (Homo sapiens) (UniProt P11166); test: ST_JUDE_LEISH: Cytotoxicity at 2uM final concentration against transgenic Leishmania Mexicana promastigotes LmGLUT1 that are glucose transport deficient and complemented with the human glucose transporter GLUT1. Activity is measured by DNA content using SYBR green in vitro
Chain of Solute carrier family 2, facilitated glucose transporter member 1 (Homo sapiens) (P11166 whole entry): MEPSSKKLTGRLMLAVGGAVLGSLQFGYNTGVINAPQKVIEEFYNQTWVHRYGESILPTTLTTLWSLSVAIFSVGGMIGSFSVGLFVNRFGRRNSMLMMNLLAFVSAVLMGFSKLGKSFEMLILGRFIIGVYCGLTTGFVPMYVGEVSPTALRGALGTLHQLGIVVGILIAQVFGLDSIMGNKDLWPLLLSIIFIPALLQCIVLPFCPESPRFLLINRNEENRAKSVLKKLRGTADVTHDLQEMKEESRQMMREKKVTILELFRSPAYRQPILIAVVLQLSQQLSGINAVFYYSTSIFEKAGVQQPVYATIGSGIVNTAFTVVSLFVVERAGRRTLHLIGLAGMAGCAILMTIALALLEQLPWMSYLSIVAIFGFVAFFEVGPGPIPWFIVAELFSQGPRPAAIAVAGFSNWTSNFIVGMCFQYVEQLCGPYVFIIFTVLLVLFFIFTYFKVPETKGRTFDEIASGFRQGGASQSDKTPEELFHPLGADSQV

[2] = biological target: Hexose transporter 1 (Plasmodium falciparum) (UniProt O97467); test: ST_JUDE_LEISH: Cytotoxicity at 2uM final concentration against transgenic Leishmania Mexicana promastigotes LmPfHT that are glucose transport deficient and complemented with the Plasmodium falciparum hexose transporter. Activity is measured by DNA content using SYBR green in vitro
[3] = biological target: Glucose transporter (Leishmania mexicana) (UniProt O61059); test: ST_JUDE_LEISH: Cytotoxicity at 2uM final concentration against transgenic Leishmania Mexicana promastigotes LmGT2 that are glucose transport deficient and complemented with the L. Mexicana glucose transporter 2. Activity is measured by DNA content using SYBR green in vitro

## CCCOc1ccc(OCCCON2C(=N)N=C(N)NC2(C)C)cc1
[1]
  inhibition: 1.05%
[2]
  inhibition: 0.05%
[3]
  inhibition: 0.28%

## CCOc1cc(C)ccc1N(C1CCN(CCCCNC(=O)c2ccc(-c3ccc(C(F)(F)F)cc3)cc2)CC1)S(=O)(=O)c1ccccc1
[1]
  inhibition: 0.32%
[2]
  inhibition: 1.25%
[3]
  inhibition: -0.57%

## Cc1cccc2nc(-c3ccc(-c4ccc(CN5CCN(c6cnccn6)CC5)cc4)s3)[nH]c12
[1]
  inhibition: 11.9%
[2]
  inhibition: 9.41%
[3]
  inhibition: 9.78%

## Cc1nc(NCc2ccccc2)cc(Nc2cc(NCc3ccccc3)nc(C)n2)n1
[1]
  inhibition: 4.26%
[2]
  inhibition: 3.76%
[3]
  inhibition: 1.98%

## CC(C)c1ccc(CN2CCC(CNC(=O)c3cc(-c4ccc(N(C)C)cc4)cs3)C2)cc1 (stereo unspecified)
[1]
  inhibition: 2.27%
[2]
  inhibition: 3.51%
[3]
  inhibition: 2.27%

## CCOC(=O)CCCCOc1c(OC)cc(Cc2cnc(N)nc2N)cc1OC
[1]
  inhibition: 6.18%
[2]
  inhibition: 6.88%
[3]
  inhibition: 6.09%

## CCc1c[nH]c2c(N3CCCC3=O)cc(C(=O)N[C@@H](Cc3ccccc3)[C@H](O)CNC3CCCCC3)cc12
[1]
  inhibition: 7.8%
[2]
  inhibition: 6.05%
[3]
  inhibition: 9.77%

## CN1CCN(c2ccc(-c3cccc(NC(=O)c4cccc(Cl)c4)c3)nn2)CC1
[1]
  inhibition: 2.62%
[2]
  inhibition: 1.54%
[3]
  inhibition: 3.23%

## Cc1cnc2cc3c(cc2c1N1CCN(C)CC1)NCC3
[1]
  inhibition: -0.55%
[2]
  inhibition: -0.98%
[3]
  inhibition: -1.24%

## CC(=O)N/N=C/[C@H](CCc1ccccc1)NC(=O)[C@H](CC(C)C)NC(=O)c1ccc(F)cc1
[1]
  inhibition: 6.34%
[2]
  inhibition: 4.34%
[3]
  inhibition: 4.68%

## CC1CCC(NC(=O)c2nn(-c3ccc(Cl)cc3)c(=O)c3ccccc23)CC1 (stereo unspecified)
[1]
  inhibition: 1.52%
[2]
  inhibition: 1.39%
[3]
  inhibition: -0.26%

## O=C(/C=C/c1cccc(Br)c1)NCCCCCN1CCC(c2c[nH]c3ccccc23)CC1
[1]
  inhibition: 3.71%
[2]
  inhibition: 2.1%
[3]
  inhibition: 5.42%
